Screening results (PubChem)
Hits are enriched below; roughly 14% of the tested compounds scored in any of these assays.
Pf growth 96h = inhibits malaria parasite growth, 96 h; P. falciparum luciferase reporter growth, 96 h; Potency, µM (highest dose often 28.7 µM), for inactives: top-dose activity change, negative = inhibition, hits mostly inhibitors; 6.9% of 320,000 active; AID 504834; note: potency is the fitted concentration of half-maximal effect
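Two parasite generations (96 h, 37 C, 5% CO2) of compound exposure in infected erythrocytes (0.05% parasitemia, 2% hematocrit). Luciferase-reporter P. falciparum; decreased luminescence indicates inhibited growth, aimed at apicoplast-acting delayed death.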
Lassa entry inh = Lassa virus entry inhibition | Lassa virus pseudotype entry inhibition, cell reporter | Potency, µM (highest dose often 37.9 µM), without a hit: at the top dose activity change, negative = inhibition, usual class: inhibitors | 1.2% of 300,000 active; calls by dose curve; tested in HEK293 cells; note: potency is the fitted concentration of half-maximal effect; nearly all actives have a fitted effect of over 50% in size
HCMV antiviral = human cytomegalovirus inhibition; HFF cells, HCMV-luciferase reporter, 72 h; hits give low values; activity change, negative = inhibition, % at 57.5 µM; 4.5% of 410,000 active; AID 1259415; in the data active = activity change below about -60%; inconclusive = no clear call, values can overlap the other calls; inactive = above about -39%
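Compounds were evaluated in HFFs infected with an HCMV luciferase reporter virus (MOI 1 PFU/cell). Luciferase in lysates collected 72 h post infection served as the replication measure.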
MARV entry inh = blocks Marburg virus binding to or entry into cells; Marburg virus pseudotyped entry inhibition, cell reporter; Potency, µM (highest dose often 37.8 µM), for inactives: top-dose activity change, negative = inhibition, usual class: inhibitors; 1.8% of 300,000 active; AID 540276; calls by dose curve; tested in HEK293 cells; note: potency is the fitted concentration of half-maximal effect
Pf growth 48h = inhibits P. falciparum growth in the first generation, 48 h; AID 504832; Potency, µM (doses to about 28.7 µM), for inactives: at the top dose activity change, negative = inhibition, usual class: inhibitors; P. falciparum luciferase growth in erythrocytes, 48 h; 5.9% of 310,000 active; note: potency is the fitted concentration of half-maximal effect
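Compounds are pin-transferred into medium, infected erythrocytes (2% hematocrit, 0.1% parasitemia final) are added, and plates sit one parasite generation at 37 C in 5% CO2. Detection reagent is then added and luminescence measured.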
HCV inh = inhibitors of hepatitis C virus infection; Potency, µM (doses to about 41.8 µM), inactives show at the highest dose activity change, negative = inhibition, most hits filed as inhibitors; Huh7.5.1 HCVcc-Cre infection, luciferase reporter, 44 h; 3.4% of 340,000 active; note: potency is the fitted concentration of half-maximal effect
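Seed cells (1,000/well) for 4 h; treat with compound and infect with HCVcc-Cre, moi about 0.5. Incubate 44 h, then detect luciferase activity.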
* hit, by the source's call; [ ] = another dose, or the depositor's remark. Unless noted, calls come from the whole dose curve; as a rule, active = well fitted inhibition curve with a large enough effect; inconclusive = small, poorly fitted or top-dose-only effect, or another doubt; inactive = no such curve, though single readings can be large or run the other way. % is set by controls: 0 for no effect and ±100 for the full control effect.

COc1ccc(C2CC(=O)N(CC(=O)Nc3ccc(C(F)(F)F)cc3)c3ccccc3S2)cc1 (stereo not drawn) was read as HCMV antiviral -16 and MARV entry inh inconclusive.
`CC[N+]1=CN(c2ccccc2)C(C)=CC1(C)C` gave Pf growth 96h 4.1µM*, Lassa entry inh -1%, HCMV antiviral -20, MARV entry inh 11%, Pf growth 48h inconclusive and HCV inh 12%.
COc1ccc(C[C@H]2CN3C(=NC[C@@H]3C)N2CCNC(=O)CCC2CCCCC2)cc1 was read as Pf growth 96h inconclusive, HCMV antiviral -6, Pf growth 48h inconclusive and HCV inh -1%.
`O=S1(=O)CC(N2CCCCC2)CN1Cc1cn(Cc2ccc(Cl)cc2)nn1` (stereo not drawn) gave HCMV antiviral -4.
Screening COc1ccc(Cn2c(-c3ccc(OC)cc3)nc3c(c(=O)c4ccccc4n3C)c2=O)cc1 returned Pf growth 96h 9.3µM*, Pf growth 48h 12µM* and HCV inh -28%.
Screening COc1ccc(CCNC(=O)CSc2ccc(-c3ccco3)nn2)cc1OC returned Pf growth 96h -12%, Lassa entry inh inconclusive, HCMV antiviral -63*, MARV entry inh inconclusive, Pf growth 48h -14% and HCV inh 0%.
CC(C)(O)C#Cc1ccc(C(=O)N2CCN(c3ccc(F)cc3)CC2)cc1 was read as Pf growth 96h inconclusive, Lassa entry inh 9%, HCMV antiviral -39, MARV entry inh 24%[46.1 µM], Pf growth 48h 12% and HCV inh -14%.
Screening Cc1cccc(-n2cnc3cc(C(=O)NCc4ccccc4Cl)ccc32)c1 returned Lassa entry inh inconclusive and HCMV antiviral -29.
Screening Cc1ccc(Cl)cc1N1CCN(C(=O)c2ccc3nc(N4CCC(C)CC4)sc3c2)CC1 returned Lassa entry inh 17%[46.1 µM], HCMV antiviral inconclusive and MARV entry inh 11%[46.1 µM].
`COc1ccc(-n2nc(C(=O)NCC(=O)NCc3ccc(F)cc3)c3ccccc3c2=O)cc1OC` gave Pf growth 96h -35%, Lassa entry inh inconclusive, HCMV antiviral -18, MARV entry inh inconclusive, Pf growth 48h 20% and HCV inh 13µM*.
`CCCN1CCN(C(=S)Nc2ccccc2C(F)(F)F)CC1` gave Pf growth 96h inconclusive, Lassa entry inh -19%, HCMV antiviral -83*, MARV entry inh inconclusive, Pf growth 48h 0% and HCV inh inconclusive.
CC(=O)c1ccc(N2CCN(C(=O)c3cc4ccc5cccnc5c4[nH]3)CC2)cc1 was read as Lassa entry inh -2%[46.1 µM] and HCMV antiviral 3.
CCOC(=O)[C@]12CCCC=C1N(Cc1ccc3c(c1)OCO3)C(=O)[C@H](CC(=O)NCc1cccc(C(F)(F)F)c1)C2 was read as HCMV antiviral -65*.
Screening CCOC(=O)[C@]12CCC=C1N(Cc1ccc(Cl)cc1Cl)C(=O)[C@H](CC(=O)NCc1cccc(C(F)(F)F)c1)C2 returned HCMV antiviral -17.
`O=C(OCC(=O)N1CCOCC1)c1ccc[nH]c1=O` gave Pf growth 96h 0%, Lassa entry inh -5%, HCMV antiviral 29, MARV entry inh -11%, Pf growth 48h 22% and HCV inh 15%.
For Cc1ccccc1-c1ccc2c(c1)O[C@H](CN(C)C(=O)C1CC1)[C@@H](C)CN([C@@H](C)CO)S2(=O)=O the results were HCMV antiviral 1.
Screening CCC(=O)NC(=S)Nc1ccc(N2CCN(C(=O)c3ccc(Cl)cc3)CC2)cc1 returned Pf growth 96h 12µM*, Lassa entry inh inconclusive, HCMV antiviral -33, MARV entry inh inconclusive, Pf growth 48h inconclusive and HCV inh inconclusive.
CC(C)(O)C#Cc1ccc(C(=O)N2CCN(c3ccc(Cl)cc3)CC2)cc1 was read as Pf growth 96h 6.6µM*, Lassa entry inh 17%, HCMV antiviral -27, MARV entry inh -8%[46.1 µM], Pf growth 48h 9% and HCV inh 6%.
`O=C(c1ccc(OC2CCN(Cc3ccccn3)CC2)cc1)N1CCC[C@H]1CO` gave Pf growth 96h 3.7µM*, Lassa entry inh -3%, HCMV antiviral 2, MARV entry inh 6%, Pf growth 48h -1% and HCV inh -8%.
`CCOc1ccc(C(O)C(CN2CCOCC2)c2ccccc2)cc1` (stereo not drawn) gave Pf growth 96h 10µM*, Lassa entry inh inconclusive, HCMV antiviral inconclusive, MARV entry inh 14%, Pf growth 48h inconclusive and HCV inh 7%.
`COc1ccc(S(=O)(=O)NCc2ccc(C(=O)N3CCc4ccccc4C3)cc2)cc1` gave Pf growth 96h 6.6µM*, Lassa entry inh -12%, HCMV antiviral 1, MARV entry inh -1%, Pf growth 48h inconclusive and HCV inh inconclusive.
`COc1ccc([C@@H]2[C@@H](C(=O)N3CCOCC3)CC(=O)N2C(=O)/C=C/c2ccccc2)cc1` gave HCMV antiviral -29.
`Fc1ccccc1CNc1nc(NCC2CC2)nc2ccsc12` gave HCMV antiviral -87*.
CC(C)Oc1ccc(CNC(=O)c2ccc(Cn3c(=O)c4cccn4c4cccnc43)cc2)cc1 was read as Lassa entry inh -15%[46.1 µM] and HCMV antiviral -17.
`CCc1c(C)sc2c1CCN(C(=O)Nc1ccc(F)c(Cl)c1)C2c1ccc(F)cc1` (stereo not drawn) gave Lassa entry inh inconclusive and HCMV antiviral -104*.
For CC(C)OCCCNc1ncnc2c1[nH]c1ccccc12 the results were Pf growth 96h inconclusive, Lassa entry inh inconclusive, HCMV antiviral -75*, MARV entry inh inconclusive, Pf growth 48h 5.9µM* and HCV inh 2.5µM*.
COc1cccc(C2CC(c3cccc(OC)c3)n3nc(N)nc3N2)c1 (stereo not drawn) was read as Pf growth 96h 12µM*, HCMV antiviral -14, Pf growth 48h 2% and HCV inh 17%.
`CC(C)CO/N=C1/C[C@@H](O)[C@@H](O)[C@@H]2[C@H]3C(=O)N(c4ccc(F)cc4F)C(=O)[C@@H]3CC[C@@H]12` gave MARV entry inh -10%[14.2 µM].
`COc1ccc(-c2sc3cc(OC)c(OC)cc3c2C#CCO)cc1` gave HCMV antiviral 3 and HCV inh 1µM*.
For Cc1snc(SCc2ccc(Cl)cc2)c1C#N the results were Pf growth 96h 9%, HCMV antiviral -100*, Pf growth 48h 1%[0.00184 µM] and HCV inh -26%.
